The text below walks through data of ChEMBL document CHEMBL3988442, “University of Dundee, Small-Polar-MMV Screening Library” (2021).

For part of these data: Potency and affinity values are given separately.

Holding throughout (set-up): scale not given: direction of the effect not stated beside the values
Experiment [1] deals with Protein translocase subunit SecA (Escherichia coli (strain K12)) (UniProt P10408). Briefly: Assay to Identify E. coli SecA ATPase Inhibitors. Type of experiment: functional. As to conditions: 30 µM.
Sequence of Protein translocase subunit SecA (Escherichia coli (strain K12)) (P10408 whole entry): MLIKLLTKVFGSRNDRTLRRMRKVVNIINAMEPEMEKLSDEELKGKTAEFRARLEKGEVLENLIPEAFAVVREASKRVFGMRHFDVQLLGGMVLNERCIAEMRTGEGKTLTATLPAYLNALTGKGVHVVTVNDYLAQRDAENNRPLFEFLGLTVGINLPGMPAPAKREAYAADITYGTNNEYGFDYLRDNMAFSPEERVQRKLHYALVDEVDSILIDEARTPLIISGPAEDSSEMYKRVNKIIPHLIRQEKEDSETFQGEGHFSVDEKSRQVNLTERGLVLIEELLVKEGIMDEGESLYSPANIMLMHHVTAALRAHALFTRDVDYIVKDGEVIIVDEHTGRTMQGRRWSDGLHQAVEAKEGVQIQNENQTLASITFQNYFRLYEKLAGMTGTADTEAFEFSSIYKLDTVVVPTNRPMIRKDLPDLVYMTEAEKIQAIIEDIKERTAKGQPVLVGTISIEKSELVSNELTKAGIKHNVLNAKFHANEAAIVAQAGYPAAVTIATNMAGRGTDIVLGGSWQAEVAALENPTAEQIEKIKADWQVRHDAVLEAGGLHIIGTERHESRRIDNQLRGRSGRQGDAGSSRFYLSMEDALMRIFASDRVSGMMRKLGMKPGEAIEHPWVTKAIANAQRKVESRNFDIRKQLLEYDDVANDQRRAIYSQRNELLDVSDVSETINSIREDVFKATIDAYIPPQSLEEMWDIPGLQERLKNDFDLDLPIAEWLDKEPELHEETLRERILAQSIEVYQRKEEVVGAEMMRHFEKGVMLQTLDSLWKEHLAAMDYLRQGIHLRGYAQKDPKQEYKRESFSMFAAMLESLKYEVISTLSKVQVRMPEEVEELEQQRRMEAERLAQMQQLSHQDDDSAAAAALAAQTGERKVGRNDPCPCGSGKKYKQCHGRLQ
Experiment [2] addresses T1, Ubiquitin-activating enzyme e1, putative (Leishmania donovani (strain BPK282A1)) (UniProt E9BSI1).
T1 sequence (whole entry): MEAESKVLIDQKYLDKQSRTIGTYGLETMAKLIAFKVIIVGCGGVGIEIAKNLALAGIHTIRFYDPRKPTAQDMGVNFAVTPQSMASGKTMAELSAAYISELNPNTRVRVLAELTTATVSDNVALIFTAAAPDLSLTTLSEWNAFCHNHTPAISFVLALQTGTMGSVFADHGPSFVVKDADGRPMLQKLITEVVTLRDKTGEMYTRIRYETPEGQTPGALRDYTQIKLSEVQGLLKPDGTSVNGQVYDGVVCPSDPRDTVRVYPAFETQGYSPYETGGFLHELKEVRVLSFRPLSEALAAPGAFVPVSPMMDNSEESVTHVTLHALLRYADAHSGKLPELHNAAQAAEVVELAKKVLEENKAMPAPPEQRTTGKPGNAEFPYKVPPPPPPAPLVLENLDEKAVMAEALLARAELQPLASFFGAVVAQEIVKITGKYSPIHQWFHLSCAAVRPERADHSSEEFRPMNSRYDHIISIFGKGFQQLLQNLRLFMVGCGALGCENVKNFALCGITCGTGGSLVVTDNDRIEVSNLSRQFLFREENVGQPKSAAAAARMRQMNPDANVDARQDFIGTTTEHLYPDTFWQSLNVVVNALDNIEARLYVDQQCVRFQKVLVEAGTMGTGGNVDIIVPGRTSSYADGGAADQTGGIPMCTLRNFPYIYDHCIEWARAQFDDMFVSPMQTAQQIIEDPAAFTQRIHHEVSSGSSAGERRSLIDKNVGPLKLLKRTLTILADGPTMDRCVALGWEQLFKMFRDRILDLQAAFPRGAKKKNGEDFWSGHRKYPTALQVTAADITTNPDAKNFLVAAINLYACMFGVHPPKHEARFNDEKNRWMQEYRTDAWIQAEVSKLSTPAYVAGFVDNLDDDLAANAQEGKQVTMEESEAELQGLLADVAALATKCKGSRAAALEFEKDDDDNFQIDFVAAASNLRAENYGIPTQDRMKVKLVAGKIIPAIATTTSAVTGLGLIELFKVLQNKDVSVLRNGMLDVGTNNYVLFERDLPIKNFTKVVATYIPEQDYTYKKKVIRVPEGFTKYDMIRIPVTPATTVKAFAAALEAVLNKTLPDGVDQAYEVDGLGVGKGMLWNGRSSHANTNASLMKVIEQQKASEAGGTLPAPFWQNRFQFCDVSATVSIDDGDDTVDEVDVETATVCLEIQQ
Nature of the experiment: Leishmania donovani Ubiquitin Activating Enzyme (LdE1). The class given is functional. Particulars: 30 µM.

Experiment [3] concerns the target AMP-activated protein kinase, AMPK (Homo sapiens) (UniProt P54646+O43741+P54619+Q9UGJ0+Q9Y478+Q13131+Q9UGI9). Nature of the experiment: AMP-dependent Kinase enzyme assay. An in vitro enzyme assay that detects ADP turnover that is directly proportional to AMPK activity. This uses naive AMPK that is activated during the assay with MK-8722. The class given is functional. As to conditions: 30 µM.

In experiment [4] the target is Sialic acid-binding Ig-like lectin 9 (Homo sapiens) (UniProt Q9Y336). Nature of the experiment: Hs-Siglec9 ALPHAscreen SOP 20170721. As to conditions: 10 µM. For orientation: Bead proximity is the source of the signal in Alpha formats.
Sequence of Sialic acid-binding Ig-like lectin 9 (Homo sapiens) (Q9Y336 whole entry): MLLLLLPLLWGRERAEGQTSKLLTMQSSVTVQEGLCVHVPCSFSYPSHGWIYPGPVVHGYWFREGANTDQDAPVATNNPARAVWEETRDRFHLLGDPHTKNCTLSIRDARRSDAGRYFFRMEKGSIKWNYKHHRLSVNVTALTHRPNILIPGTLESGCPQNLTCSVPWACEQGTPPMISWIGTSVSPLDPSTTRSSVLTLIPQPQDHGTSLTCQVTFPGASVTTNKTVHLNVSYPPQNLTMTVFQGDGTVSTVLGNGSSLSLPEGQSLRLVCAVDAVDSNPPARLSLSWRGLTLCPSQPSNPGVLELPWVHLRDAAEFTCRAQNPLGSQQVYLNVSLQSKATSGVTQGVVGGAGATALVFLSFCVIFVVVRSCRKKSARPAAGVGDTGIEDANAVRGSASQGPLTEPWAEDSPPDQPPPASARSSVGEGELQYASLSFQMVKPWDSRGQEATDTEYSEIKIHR
For experiment [5], the system named is Trypanosoma cruzi. Nature of the experiment: Trypanosoma cruzi phosphomannomutase and mannose-1-phosphate guanylyltransferase assay. The class given is functional. Particulars: 10 µM.
Experiment [6] has as its target T2, Arginase-2, mitochondrial (Homo sapiens) (UniProt P78540).
T2 sequence (whole entry): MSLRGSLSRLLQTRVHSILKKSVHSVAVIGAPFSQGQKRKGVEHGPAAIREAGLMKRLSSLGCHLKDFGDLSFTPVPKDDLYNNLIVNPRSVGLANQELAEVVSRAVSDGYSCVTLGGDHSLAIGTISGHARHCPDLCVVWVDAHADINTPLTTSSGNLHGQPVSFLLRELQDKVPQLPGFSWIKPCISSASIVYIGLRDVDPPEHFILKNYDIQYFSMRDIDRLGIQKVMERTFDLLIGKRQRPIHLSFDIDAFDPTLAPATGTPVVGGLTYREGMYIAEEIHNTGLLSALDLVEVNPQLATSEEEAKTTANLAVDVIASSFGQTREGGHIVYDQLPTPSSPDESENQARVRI
Nature of the experiment: in vitro enzyme assay to detect the production of urea directly proportional to the activity of Arginase II. Further: in the data most compounds retested in dose-response had high values. Type of experiment: functional. As to conditions: 33.3 µM.

For experiment [7], the target named is T3, Proteasome subunit beta (Trypanosoma cruzi) (UniProt O96673).
T3 sequence (whole entry): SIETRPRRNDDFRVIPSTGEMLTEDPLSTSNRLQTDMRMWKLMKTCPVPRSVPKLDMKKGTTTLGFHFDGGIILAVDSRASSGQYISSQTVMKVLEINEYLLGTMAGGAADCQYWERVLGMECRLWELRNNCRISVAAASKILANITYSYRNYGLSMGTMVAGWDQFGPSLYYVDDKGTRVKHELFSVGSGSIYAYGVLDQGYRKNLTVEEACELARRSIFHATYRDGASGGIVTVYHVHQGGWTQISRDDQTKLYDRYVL
Briefly: Trypanosoma cruzi proteasome chymotrypsin-like activity (TcProtChymo) assay. Further: in the data most compounds retested in dose-response had high values. The class given is functional. Particulars: 9.37 µM.

For experiment [8], the species on record is Homo sapiens. Nature of the experiment: To identify inhibition of the IFN signalling (Jak-Stat) pathway via expression of an eGFP reporter gene under the control of an IFN-stimulated response element (ISRE) containing MxA promoter. Particulars: 30 µM. Type of experiment: functional. In general terms: A reporter such as luciferase makes a cellular process visible.

The target in experiment [9] is T4, Tyrosyl-tRNA synthetase, putative (Trypanosoma cruzi (strain CL Brener)) (UniProt Q4DSP6).
T4 sequence (whole entry): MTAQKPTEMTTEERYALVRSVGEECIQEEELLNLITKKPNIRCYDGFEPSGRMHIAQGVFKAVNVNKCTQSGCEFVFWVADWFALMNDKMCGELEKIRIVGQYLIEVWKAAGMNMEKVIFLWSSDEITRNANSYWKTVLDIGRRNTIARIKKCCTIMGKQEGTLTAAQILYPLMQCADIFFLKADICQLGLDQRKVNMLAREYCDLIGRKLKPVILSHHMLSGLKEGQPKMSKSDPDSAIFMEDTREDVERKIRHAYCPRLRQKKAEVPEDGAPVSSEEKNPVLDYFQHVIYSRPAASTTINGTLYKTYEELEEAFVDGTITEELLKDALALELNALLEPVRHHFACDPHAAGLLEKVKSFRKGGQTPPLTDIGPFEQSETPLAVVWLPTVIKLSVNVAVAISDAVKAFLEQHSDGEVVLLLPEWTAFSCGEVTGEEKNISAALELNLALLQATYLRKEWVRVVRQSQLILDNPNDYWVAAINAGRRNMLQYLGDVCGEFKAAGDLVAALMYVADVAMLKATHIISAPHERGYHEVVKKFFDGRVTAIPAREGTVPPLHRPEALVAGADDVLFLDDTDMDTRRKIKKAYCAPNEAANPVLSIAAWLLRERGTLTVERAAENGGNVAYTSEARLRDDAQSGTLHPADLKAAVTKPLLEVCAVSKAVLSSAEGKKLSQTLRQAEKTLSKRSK
Briefly: Trypanosoma cruzi tyrosyl tRNA synthetase (TcYRS) _High Tyrosine SOP. Further: in the data most compounds retested in dose-response had high values. Type of experiment: functional. Particulars: 30 µM.

Experiment [10] has as its target T4, Tyrosyl-tRNA synthetase, putative (Trypanosoma cruzi (strain CL Brener)). Nature of the experiment: Trypanosoma cruzi tyrosyl tRNA synthetase (TcYRS) SOP. The class given is functional. Particulars: 30 µM.
In experiment [11] the target is Chromo domain-containing protein 1 (Saccharomyces cerevisiae (strain ATCC 204508 / S288c) (Baker's yeast)) (UniProt P32657). Nature of the experiment: ScCHD-1 Enzyme Inhibition Assay. Further: in the data most compounds retested in dose-response had high values. Particulars: 30 µM. The class given is functional.
Sequence of Chromo domain-containing protein 1 (Saccharomyces cerevisiae (strain ATCC 204508 / S288c) (Baker's yeast)) (P32657 whole entry, the tested form may be a part): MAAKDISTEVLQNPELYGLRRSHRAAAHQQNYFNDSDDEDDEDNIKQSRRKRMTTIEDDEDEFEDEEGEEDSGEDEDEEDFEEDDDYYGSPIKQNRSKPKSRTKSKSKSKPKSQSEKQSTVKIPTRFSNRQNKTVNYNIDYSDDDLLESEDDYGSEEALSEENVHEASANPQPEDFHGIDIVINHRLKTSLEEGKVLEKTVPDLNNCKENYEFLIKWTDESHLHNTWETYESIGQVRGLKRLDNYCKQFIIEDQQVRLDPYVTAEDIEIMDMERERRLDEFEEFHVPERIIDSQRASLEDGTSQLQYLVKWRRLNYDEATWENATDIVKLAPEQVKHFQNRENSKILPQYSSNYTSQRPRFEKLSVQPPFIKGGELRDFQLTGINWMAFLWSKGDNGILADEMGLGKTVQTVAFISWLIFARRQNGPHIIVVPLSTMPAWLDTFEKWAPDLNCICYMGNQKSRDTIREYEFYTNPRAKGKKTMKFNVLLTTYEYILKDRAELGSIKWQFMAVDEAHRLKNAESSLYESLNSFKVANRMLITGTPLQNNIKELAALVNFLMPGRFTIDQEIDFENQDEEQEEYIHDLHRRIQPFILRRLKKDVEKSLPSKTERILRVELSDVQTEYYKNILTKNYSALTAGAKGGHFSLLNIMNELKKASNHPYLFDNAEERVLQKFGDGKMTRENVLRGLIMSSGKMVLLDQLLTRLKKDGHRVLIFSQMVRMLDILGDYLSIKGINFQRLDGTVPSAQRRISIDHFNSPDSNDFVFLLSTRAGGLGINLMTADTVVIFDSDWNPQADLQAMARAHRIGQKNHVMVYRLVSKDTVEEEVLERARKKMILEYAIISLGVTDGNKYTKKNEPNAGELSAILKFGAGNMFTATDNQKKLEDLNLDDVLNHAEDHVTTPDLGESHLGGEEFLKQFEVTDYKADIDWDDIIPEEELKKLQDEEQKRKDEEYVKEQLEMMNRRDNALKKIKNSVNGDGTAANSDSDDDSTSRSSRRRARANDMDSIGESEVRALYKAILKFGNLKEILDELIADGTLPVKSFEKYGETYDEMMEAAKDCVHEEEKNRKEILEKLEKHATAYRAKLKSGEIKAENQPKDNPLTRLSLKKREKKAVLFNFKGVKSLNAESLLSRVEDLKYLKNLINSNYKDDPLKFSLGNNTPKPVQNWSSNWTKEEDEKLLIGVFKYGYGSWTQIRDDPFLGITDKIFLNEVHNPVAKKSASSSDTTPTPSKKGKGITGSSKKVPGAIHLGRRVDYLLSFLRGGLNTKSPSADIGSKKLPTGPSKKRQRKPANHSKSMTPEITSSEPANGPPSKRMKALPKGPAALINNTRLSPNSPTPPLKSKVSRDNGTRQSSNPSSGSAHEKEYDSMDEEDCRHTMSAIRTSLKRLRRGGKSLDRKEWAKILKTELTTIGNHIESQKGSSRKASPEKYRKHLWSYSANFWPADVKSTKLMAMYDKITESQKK

On to `Cc1cc(C)n(C2CN(CC(O)COc3ccc(F)cc3)C2)n1` (centres undefined), for which the Percent Effect in experiment [1] was -3.4%; in [2], -20.8%; in experiment [3] it was 2.93%; in [4], 9.67%; in experiment [5] it was -1.12%; in experiment [6], 1.42%. Also, the Percent Effect in experiment [7] is -0.169%; in experiment [8] it was -11.2%; in experiment [9], 4.85%; in experiment [10], -4.88%; in [11] it was -2.37%.
Consider `Cc1cn(CC(=O)NC2CCN(C(=O)C3CC3)CC2)c2ccccc12`, for which the Percent Effect is -5.47% in [1]; 2.7% in [2]; -7.57% in [3]; 10.7% in experiment [4]; 7.72% in experiment [5]; 0.744% in experiment [6]. For the same compound, the Percent Effect in [7] is 4.55%; in [8] it was 9.22%; in experiment [9], 3.23%; in experiment [10], 11.1%; in experiment [11], -3.71%.
For the compound `CCn1nc2c(cc1=O)CN(Cc1nc(N)c3ccccc3n1)CC2`, the Percent Effect was -5.07% in [1]; 5.48% in experiment [2]; -62.9% in [3]; 1.04% in experiment [4]; 3.92% in experiment [5]; 3.64% in experiment [6]. Moreover, the Percent Effect in [7] was 14.6%; in experiment [8], -3.85%; in [9], 2.15%; in [10], 12.5%; in experiment [11] it was -7.75%.
As to `CC(=O)N1CCn2cc(CNC(=O)c3cccn3C)nc2C1`, the Percent Effect in [1] is -2.25%; in [2], 13.3%; in experiment [3], 8.17%; in experiment [4] it was -3.72%; in experiment [5] it was -5.32%; in experiment [6] it was 0.233%. Besides, the Percent Effect in [7] was 2.2%; in experiment [8], 5.97%; in [9] it was 3.19%; in [10] it was 14.1%; in experiment [11], -2.9%.
Consider `COCCNc1nc2c(c(NCc3ccncc3)n1)CCNCC2`, for which the Percent Effect in experiment [1] was 1.06%; in experiment [2], 0%; in experiment [3], -4.61%; in experiment [4], 0.0545%; in experiment [5], 3.28%; in experiment [6], -3.81%. Besides, the Percent Effect in experiment [7] was 13.8%; in experiment [8], 5.66%; in experiment [9], 5.82%; in experiment [10], 7.32%; in experiment [11], -2.76%.
For `O=C1CC(c2cccs2)c2snc(C(=O)O)c2N1` (centres undefined), the Percent Effect is -2.26% in experiment [1]; 4.17% in experiment [2]; -2.53% in experiment [3]; 8.18% in experiment [4]; 4.76% in [5]; 3.09% in [6]. Further, the Percent Effect is 2.63% in [7]; 1.26% in [8]; 2.1% in experiment [9]; 5.13% in experiment [10]; -3.46% in experiment [11].
Take `Cc1ccc(C)c(NC(=O)c2n[nH]c(-n3cnnc3)n2)c1`: the Percent Effect in experiment [1] is -1.59%; in experiment [2], 6.67%; in [3], 0.649%; in experiment [4], 8.26%; in experiment [5] it was 2.75%; in [6] it was -2.64%. The Percent Effect in experiment [7] is 9.24%; in [8] it was 18.5%; in experiment [9], 6.35%; in experiment [10] it was 10.3%; in experiment [11] it was -4%.
As for `O=C(Nc1ncn(CC(=O)N2CCCCCC2)n1)C1CCCO1` (centres undefined), the Percent Effect was -2.31% in experiment [1]; 7.89% in [2]; 0.569% in experiment [3]; 1.68% in [4]; -6.39% in experiment [5]; 4.6% in experiment [6]. Moreover, the Percent Effect is 1% in [7]; 17.6% in experiment [8]; 2.45% in [9]; 9.76% in experiment [10]; -1.04% in experiment [11].
In the case of `CCOc1cccc(C(=O)NCCC(=O)Nc2ccncc2)c1`, the Percent Effect was -1.91% in [1]; -5.26% in experiment [2]; 3.2% in experiment [3]; -0.438% in experiment [4]; -2.43% in [5]; 8.28% in [6]. Further, the Percent Effect was 13.7% in experiment [7]; 3.36% in experiment [8]; 4.25% in [9]; 10.4% in experiment [10]; -3.67% in [11].
